High-throughput results: PubChem, National Center for Advancing Translational Sciences (NCATS)
Pf growth 96h: P. falciparum growth inhibition at 96 hours; P. falciparum luciferase reporter growth, 96 h; AID 504834; hit rate 6.9% among 320,000; Potency, µM (top dose mostly 28.7 µM), hits mostly inhibitors
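P. falciparum expressing integrated firefly luciferase, in erythrocytes at 2% hematocrit, 0.05% parasitemia, incubated with compounds 96 h at 37 C, 5% CO2. Growth inhibition read as loss of luminescence; two-generation exposure targets delayed-death apicoplast inhibitors.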
Pf growth 48h: P. falciparum growth inhibition at 48 hours (one generation) | P. falciparum luciferase growth in erythrocytes, 48 h | Potency, µM (doses to about 28.7 µM), most hits filed as inhibitors | hit rate 5.9% among 310,000
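Firefly luciferase activity from engineered P. falciparum reports growth; inhibitors lower the luminescent signal. Cultures contained 2% hematocrit erythrocytes at 0.1% final parasitemia.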
Sm TGR block: S. mansoni TGR enzyme inhibition; purified TGR, DTNB reduction, TNB absorbance 405 nm; AID 485364; Q962Y6; hit rate 3% among 360,000; Potency, µM (top dose mostly 114 µM), most hits filed as inhibitors; also: nearly all actives have a fitted effect of over 60% in size
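First, TGR (20 nM dispensed) and NADPH were mixed with compound. Second, a 15 min room-temperature incubation followed. Third, further NADPH and then DTNB were added to start the reaction. Finally, TNB absorbance was monitored kinetically.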
SARS PLpro yeast: blocks SARS-CoV papain-like protease in a yeast assay; S. cerevisiae expressing SARS-CoV PLpro, growth rescue; AID 485353; Potency, µM (titrated, usually from 32.9 µM), actives largely listed as activators; hit rate 0.19% among 330,000; calls by dose curve; also: nearly all actives have a fitted effect of over 55% in size
A number is an active result; – = inactive; ? = inconclusive; · = no result shown; ! = not confirmed by another sample. This is a sample that favours compounds with a hit; in the whole collection about 12% have one here. Unless noted, calls follow the shape of the dose curve; as a rule, active = well fitted curve in the direction sought with a large enough effect; inconclusive = small, poorly fitted or top-dose-only effect, or another doubt; inactive = no such curve, though single readings can be large; an effect the other way counts as inactive or inconclusive.

SMILES | Pf growth 96h | Pf growth 48h | Sm TGR block | SARS PLpro yeast
CC(C)Sc1nnc(-c2ccc(S(=O)(=O)N3CCOCC3)cc2)n1C | – | ? | 50µM | –
Cc1ccn(CC(=O)NC2CC(C)(C)Cc3c2cnn3-c2ccc(F)cc2)n1 (stereo unspecified) | – | – | – | –
Cc1nn(-c2ccc(N3CCCCC3)nn2)c(C)c1CCC(=O)Nc1ccc(F)c(F)c1 | – | – | – | –
CC(C)NC(=O)c1ccc(-n2c(-c3ccccc3)cc3c2CCCCC3)cc1 | · | · | – | ·
CN1C(=O)CC(Nc2cccc3cccc(N)c23)C1=O (stereo unspecified) | – | – | 31.6µM | –
O=C(NCC1CCCO1)c1ccc(COCC(F)(F)C(F)F)cc1 (stereo unspecified) | · | – | – | –
Cc1ccc2c(c1)C1CN(C)CCC1N2C(=O)c1cccs1 (stereo unspecified) | – | ? | – | –
CN(CC(=O)NCCC1=CCCCC1)S(=O)(=O)c1ccc2c(c1)CCC(=O)N2 | 3.3µM | ? | – | –
C[N+]1(C)CCC(=C2c3ccccc3CC(=O)c3sccc32)CC1 | ? | ? | 28µM | –
CC(C)(CN1CCN(Cc2ccccc2)CC1)NS(=O)(=O)c1ccccc1 | – | – | – | –
Cc1ccc(NC(=O)CSc2nnc(-c3ccc(S(=O)(=O)N4CCOCC4)cc3)n2C)cc1 | – | ? | – | –
CCN(CC)C(=O)Oc1cc2c(-c3cc4cccc(OC)c4o3)cc(=O)oc2cc1C | 10.4µM | 10.4µM | – | ?
Cc1cc(SCC(=O)c2ccc3c(c2)OCO3)nc2ccccc12 | ? | · | – | –
Cc1cc(NC(=O)CSc2nnc(-c3ccc(S(=O)(=O)N4CCCC4)cc3)n2C)no1 | 12µM | ? | – | –
CCOC(=O)CSc1nc(NCc2ccco2)c2ccccc2n1 | – | – | – | –
CCOC(=O)c1c(C)[nH]c(C)c1S(=O)(=O)N(C)CC(=O)N1CCN(c2ccccc2OC)CC1 | · | · | – | ·
CCOc1cccc(Nc2nn(-c3ccc(OC(F)(F)F)cc3)nc2C(C)=O)c1 | · | · | – | ·
CC(C)(CN1CCN(C(c2ccccc2)c2ccccc2)CC1)NS(=O)(=O)c1ccccc1 | 10µM | 12µM | – | –
N#C/C(=C/c1cccs1)c1ccccn1 | – | – | – | –
CNc1c2c(nn1C)CCCC2 | 6µM! | – | – | –
O=C(CSc1ccc2nnc(-c3ccccn3)n2n1)NCc1ccco1 | – | – | 40µM | –
Cc1cccc(CSc2cccc3cccnc23)c1 | 4.7µM | – | – | –
O=C(NC1CCCCC1)c1ccc(CSc2nc3ccncc3n2Cc2ccccc2)cc1 | · | · | – | ·
CC(=O)c1cc(C(C)=O)c(C)[n+](C)c1C | – | 10µM | – | –
Cc1ccc(-c2nc(NC(=O)CSc3cc(C)c4ccccc4n3)ns2)cc1 | 14.7µM | – | – | –
SMILES | Pf growth 96h | Pf growth 48h | Sm TGR block | SARS PLpro yeast
CC/C(=N\Nc1cccc2ccccc12)c1c(O)[nH]c(=O)[nH]c1=O | ? | – | 79.4µM | –
Cc1nnc(SCC(=O)Nc2sc3c(c2C(N)=O)CCC(C)C3)[nH]c1=O (stereo unspecified) | – | – | – | –
S=C1NC2(CCCCC2)Cc2ccccc21 | 12µM | ? | – | –
Cc1cccc2c1Sc1ccccc1CC2=O | – | – | – | –
Cc1cc2n(n1)CCCN2C(=O)Nc1cccc(C)c1C | · | · | – | ·
Cc1cccc(-c2nc3c4ccccc4nc(N4CCN(c5cc(C)ccc5C)CC4)n3n2)c1 | · | · | – | ·
CC(C)(C)c1ccc(C(=O)Nc2ccc(-c3nc4cc(Cl)ccc4o3)cc2)cc1 | · | · | – | ·
Cc1ccc(Cn2c(CO)cnc2SCC(=O)NCc2ccccc2Cl)cc1 | · | · | – | ·
C=C1CCC2[C@](C)(CO)C(O)CC[C@]2(C)C1C/C=C1/C(=O)OCC1O (stereo partly specified) | 15.1µM | ? | · | ·
COc1ccc(C(=O)CSc2nc3c(c(=O)n(C)c(=O)n3C)n2C)cc1 | – | – | – | –
Oc1ccc2ccccc2c1CNc1ccccn1 | – | – | 2.2µM | –
Cc1ccc(-c2nnc(Nc3ccc(CC(N)=O)cc3)c3ccccc23)cc1S(=O)(=O)NCCO | – | 6.57µM | – | –
Cc1ccc(-c2nnc(Nc3ccc4c(c3)OCO4)c3ccccc23)cc1S(=O)(=O)NCCO | ? | 3.29µM | – | –
C#CCOCCOCCOCCNc1nc(N2CCOCC2)nc(N2CCN(C(=O)[C@H](C)n3cc(CCCN=C(N)N)nn3)CC2)n1 | – | – | – | –
CCn1c(=O)oc2cc(NC(=O)CCl)ccc21 | ? | ? | 39.8µM | –
Cc1ccc(Cl)cc1NC(=O)Cn1cc2c(n1)CCCCC2 | · | · | – | ·
CCN(CC)C(=O)CC(c1cc(OC)c(OC)c(OC)c1)c1c(OC)cc(OC)c2ccc(=O)oc12 (stereo unspecified) | 11.7µM | 11.7µM | – | –
CC[N+](C)(C)c1cccc(O)c1 | 1.65µM | ? | – | –
Cc1ccc(-n2nc(C)c(NC(=O)CCl)c2C)cc1 | – | 3.7µM | 50.1µM | ?
Cc1coc(C)c1C(=O)Nc1ccc2ccccc2c1 | – | – | – | –
COc1cc(C(=O)OCC(=O)Nc2cccc(S(=O)(=O)N3CCCC3)c2)ccc1OCC(C)C | ? | ? | – | –
Cc1ccc(CNC(=O)C(CC(C)C)NS(=O)(=O)c2ccc3c(c2)oc(=O)n3C)cc1 (stereo unspecified) | · | · | – | ·
CCN1C(=O)C(CC(=O)Nc2ccc(OC)cc2)N(Cc2ccc(OC)c(OC)c2)C1=S (stereo unspecified) | ? | 10µM | – | –
Cc1cccc(N2N=C(C(=O)O)CCC2=O)c1 | ? | 9.3µM | – | –
COc1ccc(CCNC(=O)Cn2c(C)c3cnn(-c4ccccc4)c(=O)c3c2C)cc1OC | · | · | – | ·
SMILES | Pf growth 96h | Pf growth 48h | Sm TGR block | SARS PLpro yeast
COCCNC(=O)C1CCCN(S(=O)(=O)c2ccc3c(c2)CC(C)N3C(=O)C2CC2)C1 (stereo unspecified) | – | – | – | –
CC1CC1C(=O)N(CCC1=CCCCC1)c1c(N)n(Cc2ccccc2)c(=O)[nH]c1=O (stereo unspecified) | ? | ? | – | –
Cn1c(=O)c2c(nc(SCC(=O)Nc3ccccc3)n2C)n(C)c1=O | – | – | – | –
C#CCOCCOCCOCCNc1nc(N2CCN(C(=O)[C@H]([C@@H](C)CC)n3cc(CCCN=C(N)N)nn3)CC2)nc(N2CCN(C(=O)[C@H](C)n3cc(CCCN=C(N)N)nn3)CC2)n1 | 0.17µM | ? | – | –
CC(=O)N1CCN(CC(C)(C)NS(=O)(=O)c2ccccc2)CC1 | · | · | · | –
CC(=O)N1c2c(cc(Br)cc2S(=O)(=O)N2CCN(c3ccccc3F)CC2)CC1C (stereo unspecified) | 11.7µM | ? | – | –
Cc1ccc(N2C(=O)CC(Sc3ccccc3C(=O)O)C2=O)cc1C (stereo unspecified) | – | – | 3.98µM | –
